Results as given in PubChem BioAssay (EPA / NIEHS).
Records with an inconclusive call do not appear. Activity calls are given as the source filed them. Rule for the calls, unless noted: active = hit-call score of the fitted dose curve at least 0.9, where 1 is the maximum; inactive = score below 0.9.

Tests used:
[1] = biological target: Paired box protein Pax-6 (Homo sapiens) (UniProt P26367); assay: ATG_Pax6_CIS: Attagene CIS-FACTORIAL HepG2 Assay for human Paired Box 6 (PAX6) (AID 2282956); conditions: HepG2 CIS-FACTORIAL PAX6 reporter transcription, RNA readout; actives raise or lower the signal
Chain of Paired box protein Pax-6 (Homo sapiens) (P26367 whole entry, looked up): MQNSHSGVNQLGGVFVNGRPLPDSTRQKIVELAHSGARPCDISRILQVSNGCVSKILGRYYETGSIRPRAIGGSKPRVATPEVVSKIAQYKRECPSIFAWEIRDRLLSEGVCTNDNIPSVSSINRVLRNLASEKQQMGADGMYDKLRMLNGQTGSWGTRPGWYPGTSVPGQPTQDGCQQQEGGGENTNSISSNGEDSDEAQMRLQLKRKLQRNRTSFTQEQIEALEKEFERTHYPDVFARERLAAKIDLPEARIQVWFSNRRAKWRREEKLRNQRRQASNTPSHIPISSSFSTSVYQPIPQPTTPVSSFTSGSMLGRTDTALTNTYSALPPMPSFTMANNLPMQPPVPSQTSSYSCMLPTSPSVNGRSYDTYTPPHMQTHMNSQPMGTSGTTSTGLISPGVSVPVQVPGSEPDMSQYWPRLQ
Outline: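 Readout: reporter transcript fluorescence after RT-PCR and capillary electrophoresis. Cells: HepG2, transiently transfected with cis-regulated MRTUs. Exposure 24 h. Gain or loss of signal fitted bidirectionally relative to DMSO.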

[2] = ATG_PXRE_CIS: Attagene CIS-FACTORIAL HepG2 Assay for human Pregnane X Receptor Element (PXRE) (AID 2282957); conditions: HepG2 Attagene CIS-FACTORIAL PXRE reporter, mRNA; actives raise or lower the signal
Outline: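 Endogenous transcription factor activity in HepG2 was gauged through induction of reporter mRNA driven by a cis-regulating promoter element, sampled 24 h post-treatment. Activity was fitted in both directions against DMSO negative control.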

[3] = ATG_PPRE_CIS: Attagene CIS-FACTORIAL HepG2 Assay for human Peroxisome Proliferator-activated Response Element (PPRE) (AID 2282958); conditions: HepG2 PPRE cis-element reporter, Attagene transcription factor profiling; actives raise or lower the signal
Outline: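 HepG2 cells transiently transfected with multiplexed cis-element reporter units measure endogenous transcription factor activity. After 24 h compound exposure, reporter mRNA is quantified by RT-PCR, 6-FAM labeling, HpaI digestion and capillary electrophoresis; bidirectional fits are made against DMSO baseline.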

[4] = ATG_RORE_CIS: Attagene CIS-FACTORIAL HepG2 Assay for human RAR-related Orphan Receptor Element (RORE) (AID 2282959); conditions: HepG2 Attagene cis-factorial RORE reporter, mRNA; actives raise or lower the signal
Outline: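 HepG2 cells transiently transfected with multiple cis-element reporter transcription units, exposed to chemical for 24 h. Reporter mRNA quantified by RT-PCR, 6-FAM primer-extension labeling, HpaI digestion and capillary electrophoresis; bidirectional fit versus DMSO baseline.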

[5] = ATG_Sox_CIS: Attagene CIS-FACTORIAL HepG2 Assay for human SRY-box transcription factor (SOX) (AID 2282960); conditions: HepG2 Attagene cis-factorial SOX reporter, mRNA; actives raise or lower the signal
Outline: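 HepG2 cells transiently transfected with cis-element-driven multiple reporter transcription units, dosed 24 h; reporter mRNA measured by RT-PCR, FAM labelling, HpaI digestion and capillary electrophoresis. Bidirectional fit versus DMSO baseline.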

[6] = biological target: Transcription factor Sp1 (Homo sapiens) (UniProt P08047); assay: ATG_Sp1_CIS: Attagene CIS-FACTORIAL HepG2 Assay for human Specificity Protein 1 (Sp1) (AID 2282961); conditions: HepG2 Sp1 cis-reporter transcription, actives raise or lower the signal
Chain of Transcription factor Sp1 (Homo sapiens) (P08047 whole entry, looked up): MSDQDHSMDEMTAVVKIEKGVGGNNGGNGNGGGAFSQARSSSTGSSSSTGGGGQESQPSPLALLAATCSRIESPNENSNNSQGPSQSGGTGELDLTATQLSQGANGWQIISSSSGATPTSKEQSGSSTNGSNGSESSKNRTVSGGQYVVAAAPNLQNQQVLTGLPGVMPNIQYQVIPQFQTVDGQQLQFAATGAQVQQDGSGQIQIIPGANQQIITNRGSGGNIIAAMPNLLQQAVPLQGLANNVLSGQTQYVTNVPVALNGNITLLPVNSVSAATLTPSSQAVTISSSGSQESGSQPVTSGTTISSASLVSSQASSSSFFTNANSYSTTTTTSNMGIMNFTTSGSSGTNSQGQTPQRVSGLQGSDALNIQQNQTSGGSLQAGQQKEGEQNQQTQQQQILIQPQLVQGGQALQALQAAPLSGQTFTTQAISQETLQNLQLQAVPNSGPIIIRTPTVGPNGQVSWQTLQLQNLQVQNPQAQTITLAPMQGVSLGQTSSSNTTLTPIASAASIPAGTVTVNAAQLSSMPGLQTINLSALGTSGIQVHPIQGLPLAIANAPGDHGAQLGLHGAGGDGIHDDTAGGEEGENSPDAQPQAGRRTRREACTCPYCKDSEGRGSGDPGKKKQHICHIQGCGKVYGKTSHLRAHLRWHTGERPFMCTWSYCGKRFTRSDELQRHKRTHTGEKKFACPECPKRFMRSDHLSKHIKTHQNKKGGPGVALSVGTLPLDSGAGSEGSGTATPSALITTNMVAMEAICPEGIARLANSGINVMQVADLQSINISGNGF
Outline: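 HepG2 cells transiently transfected with multiple reporter transcription units driven by cis-regulatory elements; Sp1-responsive reporter mRNA measured 24 h after dosing by RT-PCR and capillary electrophoresis fluorescence, fitted bidirectionally against DMSO baseline.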

[7] = ATG_SREBP_CIS: Attagene CIS-FACTORIAL HepG2 Assay for human Sterol Regulatory Element Binding (SREBP) (AID 2282962); conditions: HepG2 Attagene cis-factorial SREBP reporter, mRNA; actives raise or lower the signal
Outline: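 Readout: fluorescent reporter-transcript peaks resolved by capillary electrophoresis after RT-PCR. Cells were human HepG2 carrying transfected cis-promoter reporter constructs, dosed for 24 h. Gain or loss of signal was fitted against DMSO controls.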

[8] = biological target: Signal transducer and activator of transcription 3 (Homo sapiens) (UniProt P40763); assay: ATG_STAT3_CIS: Attagene CIS-FACTORIAL HepG2 Assay for human Signal Transducer and Activator of Transcription 3 (STAT3) (AID 2282963); conditions: HepG2, Attagene cis-factorial STAT3 reporter transcription; actives raise or lower the signal
Chain of Signal transducer and activator of transcription 3 (Homo sapiens) (P40763 whole entry, looked up): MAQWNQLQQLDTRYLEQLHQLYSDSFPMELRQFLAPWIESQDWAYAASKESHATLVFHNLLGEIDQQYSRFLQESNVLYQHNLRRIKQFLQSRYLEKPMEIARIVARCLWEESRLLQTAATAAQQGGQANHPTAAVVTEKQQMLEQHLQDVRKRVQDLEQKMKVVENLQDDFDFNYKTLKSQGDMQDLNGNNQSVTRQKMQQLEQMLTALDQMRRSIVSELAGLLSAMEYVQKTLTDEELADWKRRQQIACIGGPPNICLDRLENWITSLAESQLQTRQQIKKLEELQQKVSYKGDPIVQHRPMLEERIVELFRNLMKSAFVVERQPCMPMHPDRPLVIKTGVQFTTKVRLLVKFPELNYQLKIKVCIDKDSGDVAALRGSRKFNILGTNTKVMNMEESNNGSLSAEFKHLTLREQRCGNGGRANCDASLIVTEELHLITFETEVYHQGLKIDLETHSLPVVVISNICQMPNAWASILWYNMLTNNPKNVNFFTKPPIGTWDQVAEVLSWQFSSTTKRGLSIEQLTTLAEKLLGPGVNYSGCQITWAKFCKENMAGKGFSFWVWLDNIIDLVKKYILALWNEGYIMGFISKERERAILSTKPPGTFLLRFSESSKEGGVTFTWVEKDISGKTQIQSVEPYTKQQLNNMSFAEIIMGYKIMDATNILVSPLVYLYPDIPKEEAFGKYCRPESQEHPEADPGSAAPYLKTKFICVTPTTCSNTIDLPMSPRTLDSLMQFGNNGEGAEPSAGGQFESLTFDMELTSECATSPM
Outline: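 HepG2, MRTU-transfected, 24 h dosing. RNA → RT → PCR → FAM label → HpaI → CE. Bidirectional fit vs DMSO.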

[9] = ATG_TA_CIS: Attagene CIS-FACTORIAL HepG2 Assay for human TA Basal Promoter (AID 2282964); conditions: HepG2 Attagene CIS-factorial TA basal promoter reporter; actives raise or lower the signal
Outline: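 Multiplexed mRNA reporter assay, HepG2, 24 h. Reporter cDNA amplified, 6-FAM primer-extended, HpaI-cut, CE-sized; DMSO = negative control and baseline.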

[10] = ATG_TCF_b_cat_CIS: Attagene CIS-FACTORIAL HepG2 Assay for human T-Cell-Factor with beta-catenin (TCF/b-cat) (AID 2282965); conditions: HepG2 TCF/beta-catenin cis-reporter transcription, actives raise or lower the signal
Outline: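 In this cis-format system, transfected HepG2 cells report endogenous transcription factor activity. Readout after 24 h exposure is reporter transcript abundance from RT-PCR and capillary electrophoresis, analysed for gain or loss of signal versus DMSO.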

[11] = ATG_TAL_CIS: Attagene CIS-FACTORIAL HepG2 Assay for human TAL Basal Promoter (AID 2282966); conditions: HepG2 Attagene cis-factorial TAL promoter reporter; actives raise or lower the signal;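 note: background control endpoint measuring basal TAL promoter reporter mRNA not a specific factor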
Outline: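 Endogenous transcription-factor activity is sensed in HepG2 cells through transfected cis-promoter reporter constructs. After 24 h dosing, reporter transcripts are quantified by RT-PCR and capillary electrophoresis. Gain or loss of signal is fitted relative to DMSO.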

[12] = ATG_TGFb_CIS: Attagene CIS-FACTORIAL HepG2 Assay for human Transforming Growth Factor (TGF) (AID 2282967); conditions: HepG2 Attagene CIS TGFb reporter, mRNA transcription; actives raise or lower the signal
Outline: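 Transcript-level reporter readout: HepG2 transfectants, 24 h exposure, RNA to cDNA, reporter-specific PCR, fluorescent primer extension, capillary sizing against ROX standards. Gain- or loss-of-signal relative to DMSO.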

[13] = ATG_VDRE_CIS: Attagene CIS-FACTORIAL HepG2 Assay for human Vitamin D Receptor Element (VDRE) (AID 2282968); conditions: HepG2 VDRE cis-reporter transcription, actives raise or lower the signal
Outline: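 Steps: transfect HepG2 with multiple reporter transcription units; dose chemicals 24 h; isolate RNA; RT-PCR; label with 6-FAM primer extension; HpaI digest; capillary electrophoresis. Curves fitted both directions against DMSO.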

[14] = biological target: Estrogen receptor (Homo sapiens) (UniProt P03372); assay: ATG_ERa_TRANS: Attagene TRANS-FACTORIAL HepG2 Assay for human Estrogen Receptor alpha (ERa) (AID 2282970; active = hit-call score of the fitted dose curve at least 0.9, where 1 is the maximum); conditions: HepG2 Attagene TRANS ERa GAL4 reporter, mRNA
Chain of Estrogen receptor (Homo sapiens) (P03372 whole entry, looked up, the tested form may be a part): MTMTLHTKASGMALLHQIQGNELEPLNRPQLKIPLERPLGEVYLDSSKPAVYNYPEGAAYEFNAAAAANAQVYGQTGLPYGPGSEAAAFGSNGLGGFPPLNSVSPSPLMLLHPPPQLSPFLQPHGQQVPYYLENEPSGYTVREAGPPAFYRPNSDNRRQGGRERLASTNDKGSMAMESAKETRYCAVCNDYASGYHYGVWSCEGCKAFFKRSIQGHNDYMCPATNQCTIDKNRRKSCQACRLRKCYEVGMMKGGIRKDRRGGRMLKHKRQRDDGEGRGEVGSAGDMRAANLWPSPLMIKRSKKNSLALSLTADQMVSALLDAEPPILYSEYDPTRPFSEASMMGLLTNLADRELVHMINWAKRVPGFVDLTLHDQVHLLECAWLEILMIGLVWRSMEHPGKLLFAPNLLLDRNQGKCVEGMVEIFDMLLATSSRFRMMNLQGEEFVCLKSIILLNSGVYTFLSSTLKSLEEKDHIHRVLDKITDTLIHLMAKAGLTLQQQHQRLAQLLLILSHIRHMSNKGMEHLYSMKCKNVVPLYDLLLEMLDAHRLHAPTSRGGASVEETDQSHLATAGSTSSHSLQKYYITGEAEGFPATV
Outline: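 Transfected HepG2 cells carrying GAL4-UAS-driven reporter units were dosed for 24 hours. Total RNA was reverse-transcribed, reporter sequences PCR-amplified, FAM-labelled, HpaI-digested and resolved by capillary electrophoresis. Increases over DMSO control defined activity.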

[15] = biological target: Steroid hormone receptor ERR1 (Homo sapiens) (UniProt P11474); assay: ATG_ERRa_TRANS: Attagene TRANS-FACTORIAL HepG2 Assay for human Estrogen-Related Receptor alpha (ERRa) (AID 2282971; active = hit-call score of the fitted dose curve at least 0.9, where 1 is the maximum); conditions: HepG2 Attagene TRANS reporter, ERRa transactivation
Chain of Steroid hormone receptor ERR1 (Homo sapiens) (P11474 whole entry, looked up, the tested form may be a part): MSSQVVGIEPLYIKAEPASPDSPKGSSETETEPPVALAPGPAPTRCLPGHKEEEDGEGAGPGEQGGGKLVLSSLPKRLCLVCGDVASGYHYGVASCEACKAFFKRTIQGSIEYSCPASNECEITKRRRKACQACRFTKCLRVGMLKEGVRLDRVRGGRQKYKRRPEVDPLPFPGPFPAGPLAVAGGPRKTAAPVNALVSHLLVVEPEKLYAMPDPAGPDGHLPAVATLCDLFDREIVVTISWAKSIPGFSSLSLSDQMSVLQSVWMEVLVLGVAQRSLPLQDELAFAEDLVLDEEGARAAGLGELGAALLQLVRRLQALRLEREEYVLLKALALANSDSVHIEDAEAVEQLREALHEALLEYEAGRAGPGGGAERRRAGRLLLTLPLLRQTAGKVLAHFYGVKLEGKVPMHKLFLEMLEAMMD
Outline: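 HepG2 cells were transiently transfected with multiple GAL4-UAS reporter units, then dosed with compound for 24 h. Total RNA was reverse-transcribed, reporter cDNA PCR-amplified and fluorescently labelled, and fragments resolved by capillary electrophoresis; induction was compared with DMSO.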

[16] = biological target: X-box-binding protein 1 (Homo sapiens) (UniProt P17861); assay: ATG_Xbp1_CIS: Attagene CIS-FACTORIAL HepG2 Assay for human X-box Binding Protein 1 (XBP1) (AID 2282972); conditions: HepG2 XBP1 cis-element reporter, Attagene multiplex; actives raise or lower the signal
Chain of X-box-binding protein 1 (Homo sapiens) (P17861 whole entry, looked up, the tested form may be a part): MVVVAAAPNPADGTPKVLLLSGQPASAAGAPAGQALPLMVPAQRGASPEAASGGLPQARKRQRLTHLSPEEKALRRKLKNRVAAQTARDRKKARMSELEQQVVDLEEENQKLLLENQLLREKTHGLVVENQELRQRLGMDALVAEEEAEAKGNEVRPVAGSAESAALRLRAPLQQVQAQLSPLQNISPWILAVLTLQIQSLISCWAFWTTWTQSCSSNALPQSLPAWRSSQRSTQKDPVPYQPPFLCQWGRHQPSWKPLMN
Outline: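 Read-out: fluorescent reporter mRNA fragments resolved by capillary electrophoresis after RT-PCR. Human HepG2 liver cells carried transfected cis-promoter reporter units and were exposed to chemicals for 24 hours. Gain or loss of signal fitted relative to DMSO baseline.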

[17] = ATG_M_19_TRANS: Attagene TRANS-FACTORIAL HepG2 Assay for M19 Transcription Factor (Internal Marker) (AID 2282974; active = hit-call score of the fitted dose curve at least 0.9, where 1 is the maximum); conditions: HepG2 Attagene TRANS-FACTORIAL M19 internal marker reporter
Outline: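 HepG2 cells transiently transfected with multiple GAL4-UAS reporter transcription units were exposed to chemicals for 24 h. Reporter mRNA was read by RT-PCR, 6-FAM primer extension, HpaI digestion and capillary electrophoresis; gain of signal fitted relative to DMSO.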

[18] = ATG_GAL4_TRANS: Attagene TRANS-FACTORIAL HepG2 Assay for GAL4 (Internal Marker) (AID 2282976; active = hit-call score of the fitted dose curve at least 0.9, where 1 is the maximum); conditions: HepG2 Attagene TRANS GAL4 internal marker reporter
Outline: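 Fluorescence from capillary electrophoresis of labelled RT-PCR products quantifies reporter mRNA induction after 24 h dosing of HepG2 cells carrying transfected GAL4-UAS reporter transcription units. Vehicle DMSO serves as baseline.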

[19] = biological target: Estrogen-related receptor gamma (Homo sapiens) (UniProt P62508); assay: ATG_ERRg_TRANS: Attagene TRANS-FACTORIAL HepG2 Assay for human Estrogen-Related Receptor gamma (ERRg) (AID 2282977; active = hit-call score of the fitted dose curve at least 0.9, where 1 is the maximum;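 note: hits increase reporter signal over DMSO so potencies reflect activators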); conditions: HepG2 Attagene TRANS reporter, ERRg transactivation
Chain of Estrogen-related receptor gamma (Homo sapiens) (P62508 whole entry, looked up, the tested form may be a part): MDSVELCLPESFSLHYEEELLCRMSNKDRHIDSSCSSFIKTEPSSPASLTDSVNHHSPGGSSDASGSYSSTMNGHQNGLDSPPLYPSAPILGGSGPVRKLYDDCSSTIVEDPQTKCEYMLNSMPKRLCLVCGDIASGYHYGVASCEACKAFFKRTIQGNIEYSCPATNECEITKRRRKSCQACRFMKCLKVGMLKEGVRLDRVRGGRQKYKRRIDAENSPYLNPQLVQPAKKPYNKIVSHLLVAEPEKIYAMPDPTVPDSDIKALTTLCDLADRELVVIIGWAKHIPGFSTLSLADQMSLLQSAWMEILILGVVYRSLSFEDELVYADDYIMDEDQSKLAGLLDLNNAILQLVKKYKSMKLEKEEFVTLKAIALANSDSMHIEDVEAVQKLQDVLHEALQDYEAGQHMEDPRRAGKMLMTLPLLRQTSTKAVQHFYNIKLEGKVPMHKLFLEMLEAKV
Outline: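 Induction of reporter transcripts through a chimeric NR-Gal4 protein is quantified in transfected human HepG2 liver cells after 24 h chemical exposure, using RT-PCR with capillary electrophoresis detection and DMSO as baseline.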

[20] = biological target: Nuclear receptor subfamily 1 group I member 3 (Homo sapiens) (UniProt Q14994); assay: ATG_CAR_TRANS: Attagene TRANS-FACTORIAL HepG2 Assay for human Constitutive Androstane Receptor (CAR) (AID 2282969; active = hit-call score of the fitted dose curve at least 0.9, where 1 is the maximum;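 note: activators raise reporter mRNA above DMSO so AC50 marks induction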); conditions: HepG2 Attagene TRANS-FACTORIAL CAR reporter
Chain of Nuclear receptor subfamily 1 group I member 3 (Homo sapiens) (Q14994 whole entry, looked up, the tested form may be a part): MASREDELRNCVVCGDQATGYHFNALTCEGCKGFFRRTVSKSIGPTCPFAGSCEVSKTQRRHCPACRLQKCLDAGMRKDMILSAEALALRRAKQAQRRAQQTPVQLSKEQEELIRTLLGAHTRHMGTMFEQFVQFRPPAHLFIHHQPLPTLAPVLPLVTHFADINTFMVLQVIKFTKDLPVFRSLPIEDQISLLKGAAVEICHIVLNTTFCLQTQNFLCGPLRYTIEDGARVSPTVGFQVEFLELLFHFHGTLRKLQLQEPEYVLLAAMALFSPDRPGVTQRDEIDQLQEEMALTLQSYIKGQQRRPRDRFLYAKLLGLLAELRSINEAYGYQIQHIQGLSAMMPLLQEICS
Outline: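 Steps: transient transfection of HepG2 with multiple GAL4-UAS reporter units; 24 h compound incubation; RNA isolation, RT-PCR, 6-FAM primer extension, HpaI digest; capillary electrophoresis. Gain-of-signal relative to DMSO negative control.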

Measured: AC50

CC(C)c1ccc(C#N)cc1
not listed: [19] | [20]
inactive: all other assays above

CNC(=S)NN
not listed: [15] | [20]
inactive: all other assays above

COCCCOCCCOC
not listed: [14] | [18] | [19] | [20]
inactive: all other assays above

O=c1[nH]nc(-c2ccc([N+](=O)[O-])o2)o1
not listed: [14] | [15] | [17] | [18]
inactive: all other assays above

O=C(/C=C/C=C/c1ccc2c(c1)OCO2)N1CCCCC1
active: [2] 2.37 µM | [9] 66.9 µM | [11] 100 µM | [13] 2.53 µM
not listed: [16] | [19] | [20]
inactive: all other assays above

Cc1cccc(N)n1
not listed: [14] | [15] | [18] | [19] | [20]
inactive: all other assays above

CCCCCc1ccc(Cl)cc1
active: [3] 25.9 µM | [6] 177 µM
not listed: [15] | [19] | [20]
inactive: all other assays above

O=C(O)c1ccccc1Nc1cccc(C(F)(F)F)c1
active: [2] 5.5 µM | [3] 33 µM | [4] 100 µM | [7] 26.5 µM | [9] 100 µM | [13] 44.5 µM | [16] 76.5 µM
not listed: [15] | [17] | [18] | [19] | [20]
inactive: all other assays above
